From PubChem BioAssay (NCI) come the findings set out here.

This is part of a sample that, as a whole, favours compounds with a hit. Of some 83,000 tested, about 20% had one in any assay.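 Note: values are percent growth. 100 is the growth of untreated cells, values between 100 and 0 indicate rising inhibition; between -100 and 0 indicates cell death.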 A number with no mark means an inactive call. Activity calls are given as the source filed them. Rule for the calls: active = growth percent below 10; inactive = the rest.

What all share (experiment): NCI-60 one-dose screen, 48 h (100 = growth as untreated, 0 = no growth, -100 = all killed)
Common to all, as to details: 10 µM

In assay [1] the test system is SK-MEL-2 melanoma.
Assay [2] has as its system SN12C renal.
The subject of assay [3] is UO-31 renal.
The test system of assay [4] is TK-10 renal.
Assay [5] deals with ACHN renal.
Assay [6] has as its system CAKI-1 renal.
Assay [7] has as its system A498 renal.
The test system of assay [8] is CCRF-CEM leukemia.
The test system of assay [9] is MOLT-4 leukemia.

For the compound `COc1cc(/C=C/C(=O)c2cc(-c3ccccc3)ccc2O)cc(OC)c1OC`, the growth in assay [1] was 77.2%; in [2], 76.2%; in assay [3] it was 53.4%; in assay [4], 105%; in assay [5] it was 77.3%; in assay [6], 61.6%. For the same compound, the growth was 74.3% in assay [7], 8.52% (active) in [8] and 28% in assay [9].
As to `COc1ccc(-c2cc(/C=C3\C(=O)Nc4cc(Cl)ccc43)[nH]n2)cc1OC`, the growth in [1] is 58.7%; in [2], 70.5%; in [3], 74.6%; in assay [4] it was 92.7%; in assay [5], 84.3%; in assay [6], 63.9%. For the same compound, the growth was 65.3% in [7], 54.2% in assay [8] and 75% in assay [9].
With `O=C(Nc1cccc(Cl)c1)Nc1cc2ncncc2cc1OCc1cccc(F)c1`, the growth in assay [1] was -24.3% (active); in assay [2], 21.7%; in assay [3], 9.37% (active); in [4] it was -3.16% (active); in assay [5] it was 3.47% (active); in assay [6], 14.6%. Moreover, the growth in [7] was -9.36% (active); in assay [8], 2.81% (active); in assay [9] it was 4.84% (active).
For the compound `CCCCCCCCCCCCCCCCn1cc[n+](C)c1`, the growth in assay [1] was -64.5% (active); in assay [2], -94.6% (active); in [3], -85.9% (active); in assay [4] it was -80.4% (active); in [5], -0.6% (active); in assay [6] it was -83.5% (active). Moreover, the growth in assay [7] is -65.3% (active); in [8] it was 33.6%; in assay [9], 17.2%.
For `CCOc1ccc2c(c1)CC[C@@H]1[C@@H]2CC[C@]2(C)[C@@H](O)[C@@H](O)C[C@@H]12`, the growth in assay [1] was 115%; in assay [2], 93.7%; in [3], 89.3%; in [4], 105%; in assay [5], 126%; in assay [6], 89.8%. Further, the figures for the growth in assay [7], in [8] and in assay [9] were 107%, 87.9% and 95.2%, respectively.
With `Cc1nc(N)sc1Sc1nc2ccc(Cl)cc2c(=O)n1-c1ccc(Oc2ccccc2)cc1`, the growth was 96.9% in [1]; 73.9% in assay [2]; 61.8% in assay [3]; 89% in assay [4]; 78.5% in assay [5]; 73.5% in assay [6]. Further, the growth in [7] is 39.9%; in assay [8] it was 41.5%; in assay [9], 44.3%.
For `O=C(CCCC(=O)N/N=C/c1cc(Cl)ccc1O)N/N=C\c1cc(Cl)ccc1O`, the growth in assay [1] was 51.7%; in assay [2], 35.3%; in assay [3], 5.41% (active); in assay [4], 32.3%; in assay [5], 23.1%; in assay [6], -1.73% (active). Also, the results for the growth in [7], in assay [8] and in assay [9] were 63.5%, -0.225% (active) and -12.9% (active), respectively.
Regarding `CC(C)/C=N/NC(N)=S`, the growth is 103% in assay [1]; 85.5% in assay [2]; 72.4% in assay [3]; 109% in [4]; 90.6% in assay [5]; 89% in assay [6]. Moreover, the growth in assay [7] was 82.7%; in assay [8], 28.9%; in assay [9], 64.9%.
As for `O=C(COCc1c(-c2ccccc2)no[n+]1[O-])Nc1nc(-c2ccc(Cl)cc2)cs1`, the growth in assay [1] was 105%; in assay [2] it was 100%; in [3], 80.8%; in assay [4], 113%; in assay [5] it was 112%; in [6], 105%. Moreover, the growth in assay [7] was 97.9%; in [8] it was 90.5%; in assay [9] it was 102%.
Take `CCCc1c(C)nc2scc(-c3ccc(Cl)cc3)n2c1=O`: the growth in [1] is 95.1%; in [2], 96.3%; in assay [3], 73%; in assay [4], 102%; in assay [5], 95.3%; in [6], 96.6%. In addition, the growth in [7] was 98.2%; in assay [8], 95%; in assay [9], 87.1%.
`CC1(CO)CCCC12OCCO2` (stereo not given): the growth was 95.2% in [1]; 100% in [2]; 93.7% in [3]; 107% in [4]; 102% in [5]; 101% in assay [6]. Also, the growth is 94.1% in assay [7], 97.3% in assay [8] and 107% in assay [9].
As for `COc1ccc(-n2nnc3c(sc4ccccc43)c2=O)cc1`, the growth is 77.1% in [1]; 61.9% in assay [2]; 1.83% (active) in [3]; 8.22% (active) in assay [4]; -22.3% (active) in [5]; 36.6% in assay [6]. Further, the growth in assay [7] was -2.38% (active); in [8], 89.9%; in assay [9], 99.5%.
Regarding `COc1cc(C2C(C#N)=C(c3c[nH]c4ccccc34)Nc3nc(N)[nH]c(=O)c32)cc(OC)c1OC` (stereo not given), the growth in assay [1] is 93.8%; in [2], 90.9%; in assay [3], 79.3%; in assay [4], 123%; in assay [5], 95%; in [6] it was 95.2%. In addition, the results for the growth in assay [7], in [8] and in assay [9] were 89.9%, 53.5% and 98.2%, respectively.
Regarding `COc1ccc(-c2nc(NC(=O)CS(=O)(=O)c3ccc(F)cc3)sc2C)cc1`, the growth in assay [1] was 72.7%; in assay [2], 55.5%; in assay [3] it was 26.8%; in [4], 98.4%; in assay [5], 73.5%; in [6], 51.8%. Besides, the growth was 93.6% in assay [7], 21.2% in [8] and 35.5% in [9].
As to `CCCOCC(O)CNCCN` (stereo not given), the growth in assay [1] is 116%; in assay [2], 92.8%; in [3], 87.8%; in assay [4], 102%; in assay [5], 95.4%; in assay [6], 92.5%. The growth in [7] is 89%; in assay [8], 97.6%; in assay [9], 115%.
In the case of `COc1ccc2nc(C)cc(Nc3ccc(Cl)cc3)c2c1`, the growth in assay [1] is 104%; in [2], 97.4%; in [3] it was 91.1%; in assay [4], 109%; in [5], 105%; in [6], 101%. In addition, the growth in assay [7] is 103%; in [8], 94.5%; in assay [9], 110%.
In the case of `Cc1cc(Nc2cccc(F)c2)nc(NCc2ccccc2)n1`, the growth in assay [1] was 19.8%; in [2] it was 16.7%; in assay [3], 20.7%; in [4] it was 35.7%; in assay [5], 17.1%; in [6], 24.1%. The growth in [7] is 24.4%; in [8], 12.8%; in [9], 22.5%.
As to `CS(=O)(=O)Nc1ccc(Nc2c3ccccc3nc3cc(Cl)ccc23)cc1`, the growth in assay [1] was 74.1%; in [2] it was 13.9%; in assay [3], 0.84% (active); in [4] it was 55%; in [5], 9.36% (active); in assay [6], 6.38% (active). The growth is 48.5% in assay [7], 7.94% (active) in assay [8] and -5.91% (active) in assay [9].
For `CC(=O)N(O)c1ccc(/C=C/c2ccccc2)cc1`, the growth in assay [1] was 92.7%; in assay [2] it was 26.5%; in assay [3], -30.8% (active); in [4], 4.86% (active); in assay [5] it was -18.1% (active); in [6], 0.955% (active). For the same compound, the results for the growth in [7], in assay [8] and in [9] were -78.8% (active), 26.5% and 41.8%, respectively.
On to `COc1ccc(-c2cc(/C=C3\C(=O)Nc4cc(Cl)ccc43)[nH]n2)cc1`, for which the growth in [1] is -0.387% (active); in [2], 41.7%; in assay [3], 27.2%; in assay [4], 58.1%; in assay [5], 44.9%; in [6], 29.6%. Also, the growth in [7] was 58.3%; in assay [8] it was 18.6%; in assay [9], 21.7%.
As for `CCc1ccc(-c2nnc(COc3ccc(-c4nc5cc(Cl)c(Cl)cc5[nH]4)cc3OC)o2)cc1`, the growth in [1] is 87.8%; in assay [2], 21.9%; in assay [3], 91.1%; in assay [4], 75.7%; in assay [5] it was 31%; in assay [6], 78.6%. The figures for the growth in assay [7], in assay [8] and in [9] were 65.2%, 63.5% and 69.8%, respectively.
In the case of `CCCn1c(=O)c2c(nc(-c3cccc(OCCCCl)c3)n2C)n(CCC)c1=O`, the growth in assay [1] is 75.6%; in [2], 37.3%; in assay [3], 27.8%; in [4], 36.5%; in assay [5] it was 3.03% (active); in assay [6], 43.7%. Moreover, the growth was -10.8% (active) in assay [7], 86.3% in assay [8] and 73.2% in [9].
Consider `CC(=O)O[C@H]1CC[C@@]2(C)[C@@H](CC[C@@H]3[C@@H]2CC[C@]2(C)C=C(C=O)C[C@@H]32)C1`, for which the growth in [1] was 73.7%; in assay [2], 58.9%; in assay [3], 93%; in [4], 120%; in assay [5], 95%; in [6] it was 91%. Also, the figures for the growth in assay [7], in [8] and in [9] were 94.9%, -20.8% (active) and -29.1% (active), respectively.
On to `Brc1ccc(-c2cn3ccnc3c(-c3ccc(Br)cc3)n2)cc1`, for which the growth in assay [1] was 30.8%; in [2], 53.7%; in [3], 41.6%; in [4], 84.2%; in assay [5], 54.6%; in assay [6], 39.6%. The results for the growth in assay [7], in assay [8] and in assay [9] were 35.9%, 44.8% and 30.4%, respectively.
For `C=CCOc1ccc2c(c1)CC=C1[C@@H]2CC[C@]2(C)C(=O)/C(=N/O)C[C@@H]12`, the growth is 106% in assay [1]; 88.3% in assay [2]; 86% in assay [3]; 72.3% in assay [4]; 55.4% in assay [5]; 50.4% in assay [6]. Moreover, the figures for the growth in assay [7], in assay [8] and in assay [9] were 96.6%, 30.9% and 46%, respectively.
In the case of `COc1cc(-c2nc3cc(Cl)c(Cl)cc3[nH]2)ccc1OCC(=O)NN`, the growth in [1] was 95.9%; in [2] it was 78.7%; in assay [3] it was 71.1%; in assay [4] it was 126%; in assay [5], 72.6%; in [6] it was 41%. The values for the growth in assay [7], in assay [8] and in assay [9] were 83.1%, 59.8% and 67.8%, respectively.
For `COc1cc(Nc2ccnc(N3CCN(c4ccnc5cc(Cl)ccc45)CC3)n2)cc(OC)c1`, the growth in assay [1] was -42.2% (active); in assay [2] it was 19%; in assay [3], -1.54% (active); in [4], -4.71% (active); in [5], 13.2%; in assay [6], 20.2%. The growth in assay [7] was -1.87% (active); in [8], 3.84% (active); in [9], -45.9% (active).
For the compound `Cc1ccc(S(=O)(=O)Oc2ccccc2-c2ccccc2)cc1`, the growth in assay [1] was 28.8%; in assay [2], 39.2%; in assay [3], 22.5%; in assay [4], 45.5%; in assay [5], 44.2%; in [6], 14%. The growth in [7] is 6.79% (active); in assay [8], 18%; in assay [9] it was 20.7%.
On to `COc1cccc2c1O/C(=C\c1ccc([N+](=O)[O-])s1)C2=O`, for which the growth in [1] is 43.3%; in assay [2] it was 70.1%; in assay [3], -0.107% (active); in assay [4], 73.6%; in assay [5], 67.5%; in assay [6] it was 90.9%. Further, the growth is 109% in [7], 43.6% in assay [8] and 75.5% in assay [9].
As for `COc1ccc(OC)c([N+](=O)[O-])c1C=O`, the growth is 136% in [1]; 101% in assay [2]; -43.3% (active) in [3]; 154% in assay [4]; 92.5% in assay [5]; 72.2% in assay [6]. For the same compound, the figures for the growth in [7], in assay [8] and in [9] were 59.2%, 41.4% and 66.8%, respectively.
